Pf growth 48h = Primary qHTS for delayed death inhibitors of the malarial parasite plastid, 48 hour incubation | P. falciparum luciferase growth in erythrocytes, 48 h | Potency, µM (top dose mostly 28.7 µM), most hits filed as inhibitors | 5.9% of 310,000 active; active = well fitted inhibition curve with a large enough effect; inconclusive = small, poorly fitted or top-dose-only effect, or another doubt; inactive = no such curve, though single readings can be large or run the other way
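First compound was added to culture medium, then infected red cells at 0.1% parasitemia and 2% hematocrit (final). After incubation at 37 C under 5% CO2, luciferase detection reagent was dispensed and light output recorded.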
NS1 function inh = qHTS Assay for Inhibitors of Influenza NS1 Protein Function | AID 2326, 2010 | 0.4% of 270,000 active | Potency, µM (titrated, usually from 46.1 µM); also: actives are rising curves; nearly all actives have a fitted effect of over 50% in size
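Growth recovery, yeast-based: influenza A NS1 expressed in S. cerevisiae causes slow growth, and suppressors are detected by OD600. The parent strain without NS1 is used as positive control.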
Pf growth 96h = Primary qHTS for delayed death inhibitors of the malarial parasite plastid, 96 hour incubation; Potency, µM (series often up to 28.7 µM), usual class: inhibitors; 6.9% of 320,000 active; AID 504834, 2011; P. falciparum luciferase reporter growth, 96 h; active = well fitted inhibition curve with a large enough effect; inconclusive = small, poorly fitted or top-dose-only effect, or another doubt; inactive = no such curve, though single readings can be large or run the other way
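Two-generation exposure (96 h) targets delayed-death phenotype. Reporter parasites carrying integrated firefly luciferase, in red cells at 2% hematocrit and 0.05% parasitemia final, kept at 37 C, 5% CO2; luminescence loss indicates inhibition.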
SARS PLpro yeast-1 = qHTS of Yeast-based Assay for SARS-CoV PLP | Potency, µM (series often up to 32.9 µM), hits mostly activators | 0.19% of 330,000 active | AID 485353, 2010 | S. cerevisiae expressing SARS-CoV PLpro, growth rescue; also: nearly all actives have a fitted effect of over 55% in size
SARS PLpro yeast-2 = qHTS of Yeast-based Assay for SARS-CoV PLP: Hit Validation. shares compounds with SARS PLpro yeast-1. yeast expressing SARS-CoV PLpro, growth phenotype rescue. calls only. 19% of 1,000 active; call rule not given here
Of the large screens only hits and unclear results are named; the others gave an inactive call (follow-up assays come after a bar, where shown). Hits are enriched below; roughly 10% of the tested compounds scored in any of these assays. Unless noted, calls follow the shape of the full dose curve.

CCOC(=O)C1CCN(C(=O)c2ccc3c(c2)NC(=O)/C(=C/c2ccccc2)S3)CC1	Pf growth 48h inconclusive, Pf growth 96h inconclusive
O=C(Nc1ccnn1C1CCN(C2CCCC2)CC1)c1ccccc1	none
CCCCOc1ccc(-c2cnc3ccccc3n2)cc1	Pf growth 96h inconclusive
COc1cc(/C=C/C(=O)Nc2ccc(C)cc2)cc(OC)c1OC	Pf growth 96h inconclusive
CCNC(=S)NNC(=O)c1ccccn1	Pf growth 48h inconclusive, Pf growth 96h inconclusive, SARS PLpro yeast-1 inconclusive | SARS PLpro yeast-2 inactive
Cc1ccc(S(=O)(=O)N[C@@H](Cc2ccccc2)C(=O)N2CCC[C@@H]2C(=O)O)cc1	none
O=C(CN1C(=O)NC2(CCCC2)C1=O)N1CCN(S(=O)(=O)c2cccc(F)c2)CC1	none (no result: SARS PLpro yeast-1) | SARS PLpro yeast-2 inactive
Cc1ccc(C(=O)Nc2nc(-c3ccccc3)c(-c3ccccc3)o2)cc1	Pf growth 96h inconclusive, SARS PLpro yeast-1 10µM | SARS PLpro yeast-2 active
Cc1ccccc1NC(=O)C(C)OC(=O)CNS(=O)(=O)c1ccc(C#N)cc1 (configuration not stated)	Pf growth 48h inconclusive, SARS PLpro yeast-1 inconclusive (no result: NS1 function inh) | SARS PLpro yeast-2 inactive
C[N+](C)(C)c1ccc([C@H](N)C(=O)O)cc1	none (no result: Pf growth 48h, Pf growth 96h, SARS PLpro yeast-1)
CN(CCCC(=O)N1CCCC(C(N)=O)C1)S(=O)(=O)c1ccc(F)cc1 (configuration not stated)	none
O=C(NC1(C(F)(F)F)Oc2ccccc2O1)N1CCC2(CC1)OCCO2	Pf growth 96h inconclusive
Oc1c(C(Nc2cccc(C(F)(F)F)c2)c2cccnc2)ccc2cccnc12 (configuration not stated)	Pf growth 48h 9.3µM, Pf growth 96h 3.7µM, SARS PLpro yeast-1 inconclusive | SARS PLpro yeast-2 inactive
COc1ccc(CNC(=S)NC2CCCC2)cc1	SARS PLpro yeast-1 inconclusive | SARS PLpro yeast-2 active
COc1ccc(OC)c(C(C)NC(=O)C(C)n2cc([N+](=O)[O-])cn2)c1 (configuration not stated)	none (no result: NS1 function inh)
CC(=O)NC(c1cccc([N+](=O)[O-])c1)c1ccc2cccnc2c1O (configuration not stated)	SARS PLpro yeast-1 1.1µM | SARS PLpro yeast-2 inactive
CCN1C(=NCc2ccco2)N[C@@H](c2cccc(C(F)(F)F)c2)C(C(=O)OC)=C1C	Pf growth 48h inconclusive
Cc1cc(/C=N/NC(N)=S)c(C)n1-c1ccc(Cl)cc1	Pf growth 48h inconclusive, SARS PLpro yeast-1 11.2µM | SARS PLpro yeast-2 inactive
CC(C)(C)C1=C(C#N)C(c2cccnc2)C(C#N)=C(N)O1 (configuration not stated)	SARS PLpro yeast-1 17.8µM | SARS PLpro yeast-2 inactive
CCOc1ccc(NC(=O)CN2CCc3cc4c(cc3C2)OCCCO4)cc1OCC	Pf growth 96h inconclusive
COC1C(C)=C(C)C(=O)N1Cc1ccc(F)cc1 (configuration not stated)	Pf growth 48h inconclusive, SARS PLpro yeast-1 inconclusive
COc1ccc(CCNC(=O)CNC(=O)c2ccccc2Br)cc1OC	none
COc1ccccc1N1CCN(S(=O)(=O)c2c(C)[nH]c(C)c2C(=O)N2CCCCC2)CC1	none
Cc1ccc(C)c(/C=N/NC(=S)NC(C)C)c1	Pf growth 48h inconclusive, Pf growth 96h 13µM, SARS PLpro yeast-1 7.1µM | SARS PLpro yeast-2 inconclusive
COc1ccc2oc(C(=O)OCC(=O)N(C)c3c(N)n(Cc4ccccc4)c(=O)[nH]c3=O)c(C)c2c1	Pf growth 48h inconclusive (no result: NS1 function inh)
COc1ccc2nc(N3CCCC(C(=O)NCCCN4C(C)CCCC4C)C3)sc2c1 (configuration not stated)	none
Cc1ccc(NC(=O)Cc2ccccc2)cc1S(=O)(=O)N1CCOCC1	none (no result: Pf growth 48h, NS1 function inh, Pf growth 96h)
CCN1C(=O)C(NC(C)=O)c2cc(OC)ccc21 (configuration not stated)	none
CCCCNC(=O)NS(=O)(=O)c1ccc(N)cc1	none (no result: NS1 function inh, SARS PLpro yeast-1)
C=C(C)C(O)Cc1c(OC)ccc(C(=O)/C=C/c2ccc(O)cc2)c1O (configuration not stated)	none (no result: Pf growth 48h, NS1 function inh, Pf growth 96h)
Cc1ccc(C)c(N2CCN(C(=O)c3ccc(CS(=O)Cc4cccc(Cl)c4)o3)CC2)c1 (configuration not stated)	NS1 function inh inconclusive
CCC(CO)Oc1cc(NC(=O)Cc2ccccc2)c2ncn(C(C)C)c2c1 (configuration not stated)	none (no result: Pf growth 48h, NS1 function inh, Pf growth 96h)
CC(C)CC(NC(=O)C1CCC(C)CC1)C(=O)Nc1ccc2c(c1)OCCO2 (configuration not stated)	none (no result: Pf growth 48h)
O=C(c1cc2ccccc2o1)N1CCN(c2cccc(Cl)c2)CC1	none
Cc1ccccc1OCC(O)CNCCOc1ccc(C(N)=O)cc1 (configuration not stated)	none (no result: NS1 function inh, SARS PLpro yeast-1)
CCSc1nnc(N(CCC(=O)O)CCC(=O)O)s1	SARS PLpro yeast-1 inconclusive | SARS PLpro yeast-2 inactive
CCN1CCCC1CN(Cc1cc2c(C)cc(C)cc2[nH]c1=O)C(=O)NC1CCCCC1 (configuration not stated)	Pf growth 48h 9.28µM, SARS PLpro yeast-1 inconclusive (no result: Pf growth 96h) | SARS PLpro yeast-2 inactive
C=CC[C@H](CC(=O)OC(C)(C)C)C(=O)OC[C@H]1CCCN1C(=O)[C@H](CC=C)CC(=O)NCCO	none (no result: Pf growth 48h, NS1 function inh, Pf growth 96h)
COc1cccc(CNS(=O)(=O)c2cc3c(cc2Cl)NC(=O)CO3)c1	none
COC(=O)[C@H](Cc1c[nH]c2ccccc12)NC(=O)Nc1ccccc1OC	none
Cc1ccc(NC(=S)Nc2ccc3cn[nH]c3c2)cc1C	SARS PLpro yeast-1 2.51µM | SARS PLpro yeast-2 inconclusive
Oc1cccc(C(Nc2nccs2)c2ccc3cccnc3c2O)c1 (configuration not stated)	Pf growth 48h 3.3µM, Pf growth 96h inconclusive, SARS PLpro yeast-1 0.45µM (no result: NS1 function inh) | SARS PLpro yeast-2 active
CCN(c1ccccc1)S(=O)(=O)c1cc(C(=O)Nc2cccc(Cl)c2)ccc1F	Pf growth 48h inconclusive, Pf growth 96h inconclusive
COc1ccc(Br)cc1C(=O)Nc1cccc(C)c1	Pf growth 96h inconclusive (no result: Pf growth 48h)
COc1cc(/C=N/NC(=O)c2cnccn2)ccc1O	Pf growth 96h inconclusive, SARS PLpro yeast-1 3.5µM | SARS PLpro yeast-2 inactive
O=C(Cc1cccs1)N1CCN(S(=O)(=O)c2cccc([N+](=O)[O-])c2)CC1	none
N#CC1C(=O)NC(N2CCN(c3ccccc3)CC2)=NC12CCCCC2 (configuration not stated)	NS1 function inh inconclusive, SARS PLpro yeast-1 15.8µM | SARS PLpro yeast-2 inactive
Cc1cc(C)c(C#N)c(SCCS(=O)(=O)c2ccc(Cl)cc2)n1	Pf growth 48h inconclusive
CCc1nnc(NS(=O)(=O)c2ccc(N/C=C/C(=O)c3ccc(OC)cc3)cc2)s1	Pf growth 96h inconclusive
OC1(c2cccc(C(F)(F)F)c2)CCN(Cc2nnnn2CCc2ccccc2)CC1	Pf growth 48h inconclusive, SARS PLpro yeast-1 inconclusive | SARS PLpro yeast-2 inactive
C[C@H](NC(=O)N1CCn2c1nc1ccccc12)C(=O)NCC1CCCO1 (some centres not stated)	Pf growth 96h inconclusive
CC(NCC(=O)Nc1cc(S(=O)(=O)N2CCCCCC2)ccc1Cl)c1ccccc1 (configuration not stated)	Pf growth 48h inconclusive, Pf growth 96h inconclusive (no result: NS1 function inh)

High-throughput results as filed in PubChem.
